PriA SSB inh – inhibitors of Klebsiella pneumoniae PriA binding to SSB C-terminal tail, primary screen, biochemical, AlphaScreen | PriA–SSB C-terminal tail interaction (Klebsiella pneumoniae) | inhibition, % at 33 µM | 430,000 tested, 0.6% active | AlphaScreen SSBct-PriA binding, biotinylated peptide; in the data active = inhibition mostly above about 37%, no sharp cut-off; inactive = mostly below about 20%
Autofluor counter – compound fluorescence in toxin protease inhibitor counterscreen; AID 624483; compound autofluorescence counterscreen, microsphere flow cytometry; hits give high values; 360,000 tested, 3.1% active; fluorescence intensity (test concentration not listed); in the data active = fluorescence intensity above about 16000; inconclusive = no clear call, values can overlap the other calls
BoNT-A LC inh2 – BoNT/A light chain protease inhibitors, primary screen, biochemical, flow cytometry, MLPCN library; multiplex microsphere protease substrate cleavage; Botulinum neurotoxin type A light chain protease (Clostridium botulinum A str. ATCC 3502); inhibition, % at 10 µM; 360,000 tested, 0.17% active; in the data active = inhibition above about 30%; inconclusive = no clear call, values can overlap the other calls
BoNT-F LC inh – BoNT/F light chain protease inhibitors, primary screen, biochemical, flow cytometry, MLPCN library; Multiplex microsphere protease cleavage assay; inhibition, % at 10 µM; 360,000 tested, 0.22% active; AID 588497, 2011; in the data active = inhibition above about 35%, passing the limit was not always enough; inconclusive = no clear call, values can overlap the other calls
Anthrax LF prot – Bacillus anthracis LF protease inhibitors, primary screen, biochemical, multiplex microsphere, MLPCN library | Lethal factor (Bacillus anthracis), P15917 | multiplex microsphere protease cleavage assay | inhibition, % at 10 µM | 360,000 tested, 0.12% active | AID 588501, 2011; in the data active = inhibition above about 30%; inconclusive = no clear call, values can overlap the other calls
Target sequence (P15917 whole entry, looked up): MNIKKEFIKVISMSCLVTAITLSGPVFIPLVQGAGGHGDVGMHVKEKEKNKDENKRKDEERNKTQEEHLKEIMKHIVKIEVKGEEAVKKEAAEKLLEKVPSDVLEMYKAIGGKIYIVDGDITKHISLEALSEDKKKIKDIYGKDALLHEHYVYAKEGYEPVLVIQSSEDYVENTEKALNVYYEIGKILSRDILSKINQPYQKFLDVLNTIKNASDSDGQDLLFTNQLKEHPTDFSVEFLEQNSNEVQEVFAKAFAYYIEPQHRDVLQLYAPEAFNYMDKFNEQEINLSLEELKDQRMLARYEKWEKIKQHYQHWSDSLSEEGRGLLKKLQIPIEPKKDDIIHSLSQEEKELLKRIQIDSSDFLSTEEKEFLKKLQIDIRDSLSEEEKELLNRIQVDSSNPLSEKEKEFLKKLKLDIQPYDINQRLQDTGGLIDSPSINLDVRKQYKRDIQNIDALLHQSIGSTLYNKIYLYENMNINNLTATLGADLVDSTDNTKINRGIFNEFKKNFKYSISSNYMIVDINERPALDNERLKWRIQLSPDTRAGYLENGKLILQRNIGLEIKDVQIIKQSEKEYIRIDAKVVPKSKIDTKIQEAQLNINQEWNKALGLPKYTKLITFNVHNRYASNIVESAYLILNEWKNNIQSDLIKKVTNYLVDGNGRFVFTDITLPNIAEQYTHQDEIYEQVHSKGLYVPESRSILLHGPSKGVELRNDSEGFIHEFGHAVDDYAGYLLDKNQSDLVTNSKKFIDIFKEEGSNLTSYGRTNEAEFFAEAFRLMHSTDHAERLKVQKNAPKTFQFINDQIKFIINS
BoNT-A LC CP1 – BoNT/A light chain protease inhibitors, confirmation, biochemical, flow cytometry, cherry pick 1; inhibition, % at 10 µM; 720 tested, 3% active; AID 602139, 2011; multiplex microsphere protease assay; shares compounds with BoNT-F LC inh; in the data active = inhibition above about 32%
BoNT-F LC CP1 – BoNT/F light chain protease inhibitors, confirmation, biochemical, flow cytometry, cherry pick 1; shares compounds with BoNT-F LC inh; multiplex microsphere protease cleavage assay; inhibition, % at 10 µM; 720 tested, under 10 active; AID 602140, 2011
Anthrax LF CP1 – Bacillus anthracis LF protease inhibitors, confirmation, biochemical, multiplex microsphere, cherry pick 1; multiplex microsphere protease cleavage assay; 720 tested, under 10 active; shares compounds with BoNT-F LC inh; inhibition, % at 10 µM
A number is an active result; 0 = inactive; ? = inconclusive; - = not tested or not shown. Shown are actives, neighbours in structure and some others; about 3.1% of the full set was active somewhere. Unless noted, the rule behind the calls is not given here.

SMILES	PriA SSB inh	Autofluor counter	BoNT-A LC inh2	BoNT-F LC inh	Anthrax LF prot	BoNT-A LC CP1	BoNT-F LC CP1	Anthrax LF CP1
CC(C)Sc1ccc(CC(=O)N2CCCN(S(=O)(=O)c3cnn(C)c3)CC2)cc1	0	-	-	-	-	-	-	-
COc1ccc(Cl)c2sc(N(CCCn3ccnc3)C(=O)c3cccc(F)c3)nc12	0	-	-	-	-	-	-	-
COc1ccc(CCNC(=O)c2ccc3c(c2)OCO3)cc1	0	0	64	0	0	0	0	0
COc1ccccc1C(=O)Nc1ccc2c(c1)CCC(=O)N2	0	-	-	-	-	-	-	-
Cc1cc([N+](=O)[O-])nn1Cc1ccccc1F	0	0	0	35	0	0	0	0
Cc1occc1C(=O)NNC(=S)Nc1ccccc1C(F)(F)F	0	0	0	0	0	-	-	-
CC(=O)Nc1ccc(NS(=O)(=O)c2cc(-c3n[nH]c(=O)c4ccccc34)ccc2C)cc1	0	0	0	41	0	0	0	0
COc1ccc(CCNC(=O)CCSCc2ccccc2F)cc1OC	0	0	0	48	0	0	0	0
O=C(NCc1ccc2[nH]c3c(c2c1)CCCC3)C12CC3CC(CC(C3)C1)C2	0	-	-	-	-	-	-	-
COc1ccc(S(=O)(=O)N2CCCCCC2)cc1N(C)S(=O)(=O)c1ccc(Cl)cc1	0	0	0	36.9	0	0	0	0
COc1cc(OC)cc(C(=O)Nc2cccc(NC(=O)c3ccccc3)c2)c1	0	0	0	0	0	-	-	-
CCOc1ccccc1OCC(=O)Nc1nnc(COC)s1	0	?	?	53	?	0	0	0
COc1ccccc1Cn1c(C)nc2ccccc21	0	0	0	39.0	0	0	0	0
COCCCNCCCCOc1ccc(Br)cc1C	0	0	0	36	0	0	0	0
CSc1cnc2c(N)nc(N(C)C)nc2n1	0	0	0	49	0	0	0	0
O=C(NCC1CCCO1)C(=O)Nc1cccc(N2CCCC2=O)c1 (stereo unspecified)	0	-	-	-	-	-	-	-
Cc1ccccc1CN(C)CCc1ccccn1	0	0	0	0	0	-	-	-
O=C(CN1C(=O)CCC1=O)NCC1(c2ccsc2)CCCC1	0	-	-	-	-	-	-	-
COc1ccc(/C=C2\C(=N\O)C3CCN2CC3)cc1	-	0	0	0	0	-	-	-
CCCS(=O)(=O)Nc1c(C(=O)OC)[nH]c2ccccc12	0	0	0	0	0	-	-	-
COc1ccc(/C(O)=C/c2nc3ccccc3n(-c3ccccc3)c2=O)cc1	0	0	0	37	0	0	0	0
COc1cc(S(=O)(=O)N(Cc2cccs2)CC2CCCO2)ccc1-n1cnnn1 (stereo unspecified)	0	0	?	41.1	0	0	0	0
CCC(C)[C@H](NC(=O)N1CCCCC1)C(=O)OC (stereo partly specified)	0	0	0	?	34.7	0	0	0
COC(=O)CCc1c(C)nc2ncnn2c1C	0	-	-	-	-	-	-	-
O=C(NCc1ccco1)c1ccc(S(=O)(=O)c2cccc(S(=O)(=O)N3CCOCC3)c2)cc1	0	0	0	38.2	0	0	0	0
SMILES	PriA SSB inh	Autofluor counter	BoNT-A LC inh2	BoNT-F LC inh	Anthrax LF prot	BoNT-A LC CP1	BoNT-F LC CP1	Anthrax LF CP1
O=C(COC(=O)c1cnccn1)c1ccc(Br)cc1	0	0	0	0	0	-	-	-
Nc1nc2ccccc2n1CCOc1ccc(F)cc1	0	0	0	42	0	0	0	0
CCc1ccc(N/C(SCc2cccc(F)c2)=C(/C#N)C(=O)NCc2ccco2)cc1	0	0	0	0	0	-	-	-
CC(=O)Nc1cnc(-n2nc(C)cc2C)nc1	0	-	-	-	-	-	-	-
COCc1cc(C)nc(Nc2ccccc2OC)c1C#N	0	0	0	0	32	0	0	0
O=C(Nc1ccc2nc3ccccc3nc2c1)c1ccccc1	0	0	63	0	0	39	0	0
Cc1nc(-c2ccccc2)sc1-c1n[nH]c(=S)n1C	0	?	30	54	0	0	0	0
Cc1c(C(=O)Nc2nccs2)sc2nc(-c3cccs3)cc(C(F)(F)F)c12	0	0	39.1	0	37.4	0	0	0
O=C1c2ccccc2C(=O)N1C1CCCCC1	0	0	0	?	50	0	0	0
O=[N+]([O-])c1ccc(Cl)c(S(=O)(=O)NCCOc2cccc(C(F)(F)F)c2)c1	0	-	-	-	-	-	-	-
Cc1nn(-c2ccccc2)c(C)c1Sc1ccccc1[N+](=O)[O-]	0	-	-	-	-	-	-	-
COC(=O)Cc1ccc(NC(=S)N2CCN(c3ccccn3)CC2)cc1	0	0	178	0	64	0	0	0
CCn1c(C)c(C(C)=O)c(N2CCN(c3ccccc3)CC2)nc1=S	0	0	46	0	0	0	0	0
Cc1nnc(NC(=O)CCc2csc3nc(-c4ccc(Cl)cc4)cn23)s1	0	-	-	-	-	-	-	-
COc1ccc(-c2cnc3n2CCCCC3)cc1	0	0	0	41.6	0	0	0	0
Cc1ccccc1OCC(=O)Nc1nnc(C2CCCCC2)s1	0	0	0	47	0	0	0	0
CCCCNCCOCCOc1ccc(C)cc1[N+](=O)[O-]	0	?	0	46	?	0	0	0
Nc1nnc(Cc2ccc(F)cc2)s1	0	0	0	0	0	-	-	-
N#Cc1ccccc1NC(=O)CN1CCN(Cc2ccccc2)CC1	0	0	0	46	0	0	0	0
O=C(O)c1ccc(NC(=O)c2cccc(S(=O)(=O)Nc3ccc(C(=O)O)cc3)c2)cc1	0	0	0	39	0	0	0	0
COC(=O)c1ccc(N2CCCCC2)c(N)c1	0	0	0	0	0	-	-	-
O=C(NCC(c1ccco1)N1CCCCC1)c1cc2c(s1)CCCC2 (stereo unspecified)	0	0	0	0	0	-	-	-
COc1cc(C(=O)NCc2ccc3[nH]c(C)cc3c2)cc(OC)c1OC	0	0	53.0	0	0	0	0	0
CCOC(=O)c1cc(C(=O)c2cccs2)n2ccc(C(C)=O)cc12	0	0	35	0	0	0	0	0
O=C(Nc1cccc(N2CCCC2=O)c1)OCc1ccccc1	0	-	-	-	-	-	-	-
O=C1CN(C(=O)C2CC2)c2ccccc2N1	0	0	0	37.0	0	0	0	0
Cc1sc2ncnc(SCC(=O)c3cc(C)n(-c4ccc(F)c(Cl)c4)c3C)c2c1C	0	-	-	-	-	-	-	-
